Among the data in PubChem BioAssay (Tox21) are outcome and Potency values, retold here.

Where “and” joins values, the source holds several entries; their conditions need not be identical. Equal values may be shown once. Results filed as inconclusive are left out. The source holds several records for some structures; these can differ, active in one and inactive in another. Calls of active or inactive are those of the source. Unless noted, calls follow the shape of the dose curve; as a rule, active = well fitted curve in the direction sought with a large enough effect in the repeat runs; inconclusive = weak or mixed curves; inactive = no such curve, though single readings can be large; an effect the other way counts as inactive or inconclusive.

Assay [1] in a line: qHTS assay to identify small molecule agonists of the vitamin D receptor (VDR) signaling pathway - cell viability counter screen (AID 743224). Also: series mostly up to about 63 µM; nearly all actives have a fitted effect of over 50% in size. An outline of the steps: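 CellTiter-Glo viability readout on VDR-bla cells, measured after 16 h of compound treatment at 37C in the same wells.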
A general note: In qHTS, concentration-response curves come from the screen itself.

Assay [2] can be described thus: qHTS assay to identify small molecule antagonists of the vitamin D receptor (VDR) signaling pathway - cell viability counter screen (AID 743225). Also: nearly all actives have a fitted effect of over 50% in size. The method in brief:
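Cytotoxicity counter screen read by CellTiter-Glo luminescence (30 min, room temperature) in the same wells as the VDR-bla antagonist readout. HEK 293T VDR-UAS-bla cells had 16 h at 37C with compound and 3 nM (final) 1-alpha,25-dihydroxyvitamin D3, then 2 h with FRET substrate.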

The nature of assay [3]: qHTS assay to identify small molecule agonists of the NFkB signaling pathway (AID 1159509; active = well fitted curve in the direction sought with a large enough effect in the signal ratio in the repeat runs, not every such curve was filed as active; the % refers to the signal ratio; also: series mostly up to about 61 µM). An outline of the steps:
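Beta-lactamase reporter assay run in quantitative high-throughput format on an NF-kB-responsive ME-180 line, with 5 hr compound treatment and a FRET-based blue/green fluorescence readout.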

The nature of assay [4]: qHTS assay to identify small molecule agonists of the NFkB signaling pathway - cell viability counter screen (AID 1159515; calls by dose curve; also: series mostly up to about 61 µM; nearly all actives have a fitted effect of over 55% in size). The method in brief:
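Tox21 library compounds were tested for cytotoxicity against NFkB-bla ME-180 cells during a 5 hr exposure at 37 C. CellTiter-Glo luminescence served as the viability read-out.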

A short description of assay [5]: qHTS assay to identify small molecule agonists of the endoplasmic reticulum stress response signaling pathway (AID 1159516; active = well fitted activation curve with a large enough effect in the signal ratio in the repeat runs, not every such curve was filed as active; the % refers to the signal ratio). The method in brief: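 Fluorescence at 460 and 530 nm (405 nm excitation) reports beta-lactamase from an ER stress response element in HeLa cells treated 5 hr at 37 C.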
The nature of assay [6]: qHTS assay to identify small molecule agonists of the endoplasmic reticulum stress response signaling pathway - cell viability counter screen (AID 1159517; calls by dose curve; also: series mostly up to about 61 µM; nearly all actives have a fitted effect of over 50% in size). An outline of the steps:
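Steps: seed 1,500 ESRE-bla HeLa cells per well; incubate overnight at 37 C, 5% CO2; add compounds in DMSO for 5 hr; run FRET substrate 2 hr RT; add CellTiter-Glo, wait 30 min, read luminescence.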

Assay [7] is described as follows: qHTS assay to identify small molecule antagonists of the retinoid-related orphan receptor gamma (ROR-gamma) signaling pathway - cell viability counter screen (AID 1159520). Also: nearly all actives have a fitted effect of over 50% in size. An outline of the steps: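 Tet-on ROR gamma CHO cells were given compounds for 2 hr, then doxycycline hyclate at 1 uM final, and incubated 16 hr at 37 C. Viability was measured as ATP content by CellTiter-Glo luminescence.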

Assay [8] addresses Nuclear receptor ROR-gamma (Homo sapiens) (UniProt P51449). The assay can be described thus: qHTS assay to identify small molecule antagonists of the retinoid-related orphan receptor gamma (ROR-gamma) signaling pathway (AID 1159521; also: nearly all actives have a fitted effect of over 50% in size; also: potency is read from the fitted curve at half-maximal effect). The method in brief: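 Antagonist read-out: drop in luminescence (ONE-Glo) from an RORE-LUC reporter in CHO cells with doxycycline-inducible ROR-gamma; 2 hr compound pretreatment, 1 uM doxycycline, 16 hr incubation at 37 C.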

Assay [9] in a line: qHTS assay to identify small molecule agonists of the AP-1 signaling pathway - cell viability counter screen (AID 1159525; calls by dose curve; also: nearly all actives have a fitted effect of over 55% in size). An outline of the steps: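 Same-well cytotoxicity counter screen of the Tox21 10K library in ME-180 cells. The readout is ATP-dependent luminescence after 5 h compound treatment. Data are normalised to DMSO and tetra n-octyl ammonium bromide controls.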

Assay [10] in a line: qHTS assay to identify small molecule agonists of the AP-1 signaling pathway (AID 1159526; calls by dose curve).
In assay [11] the target is Retinoic acid receptor RXR-alpha (Homo sapiens) (UniProt P19793). Kind of assay: qHTS assay to identify small molecule agonists of the RXR signaling pathway (AID 1159527; calls by dose curve; also: nearly all actives have a fitted effect of over 35% in size; also: potency is read from the fitted curve at half-maximal effect). The method in brief:
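Agonist-mode beta-lactamase reporter assay: HEK 293T RXR-alpha-UAS-bla cells treated 16 hr at 37 C with compounds, 9-cis retinoic acid as positive control. LiveBLAzer FRET substrate, 405 nm excitation, 460/530 nm emission.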

Assay [12] is described as follows: qHTS assay to identify small molecule agonists of the RXR signaling pathway - cell viability counter screen (AID 1159529). The method in brief: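 CellTiter-Glo luminescence gave viability in the wells also read for beta-lactamase. Cells (RXR-alpha-UAS-bla HEK 293T, 2% charcoal-stripped FBS medium) had 5 hr plating, then 16 hr compound exposure at 37 C; tetraoctyl ammonium bromide served as positive control.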

Assay [13] is described as follows: qHTS assay to identify small molecule antagonists of the retinoid acid receptor (RAR) signaling pathway - cell viability counter screen (AID 1159551). Also: nearly all actives have a fitted effect of over 35% in size. The method in brief:
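In this counter screen, the RARE-luciferase line C3RL4 was exposed for 6 h at 37 C and 5% CO2 to compounds with retinol at 1 uM final. Cellular ATP, read by luminescence, served as the viability measure.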

A short description of assay [14]: qHTS assay to identify small molecule agonists of the retinoic acid receptor (RAR) signaling pathway (AID 1159553). An outline of the steps: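 In this cell-based screen, 1,000 C3RL4 cells per well were cultured overnight, dosed with test chemicals in DMSO for 6 hr, and assessed for RARE luciferase luminescence.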

Retinoic acid receptor RXR-alpha (Homo sapiens), sequence (P19793 whole entry, looked up): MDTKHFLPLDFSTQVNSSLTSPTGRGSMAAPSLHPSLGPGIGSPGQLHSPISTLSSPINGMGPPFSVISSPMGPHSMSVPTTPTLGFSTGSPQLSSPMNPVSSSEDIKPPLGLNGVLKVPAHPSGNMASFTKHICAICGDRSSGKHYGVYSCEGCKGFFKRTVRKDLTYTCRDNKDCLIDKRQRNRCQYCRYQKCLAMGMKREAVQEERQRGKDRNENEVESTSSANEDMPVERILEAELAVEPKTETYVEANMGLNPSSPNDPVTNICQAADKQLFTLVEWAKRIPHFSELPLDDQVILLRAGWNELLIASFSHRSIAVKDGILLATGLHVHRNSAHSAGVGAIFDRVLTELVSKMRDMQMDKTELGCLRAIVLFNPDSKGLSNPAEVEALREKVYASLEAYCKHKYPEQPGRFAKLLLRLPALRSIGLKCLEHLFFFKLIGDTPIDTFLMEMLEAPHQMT

With `C=CCc1ccc(OC)c(OC)c1`, the call in assay [1], in assay [2], in [3], in assay [4], in assay [5] and in assay [7] was inactive. The molecule was called inactive in [9], in [12] and in [13]. The Potency entry in [6], in [8] and in assay [10] was “inactive” each time. Besides, the Potency result in [11] is “inactive and 7.76 µM (active)”.

Turning to `C=C(C)[C@H]1CC=C(C)C(=O)C1`, the result in assay [1], in [2], in [3], in assay [4], in assay [5] and in [7] was inactive. Besides, the call in assay [9], in assay [12] and in assay [13] was inactive. Also, the Potency entry in [6], in assay [8], in assay [10] and in assay [11] was “inactive” throughout.

On to `COCCCN`, for which the result in [1], in [2], in [3], in [4], in assay [5] and in assay [7] was inactive. Moreover, the molecule was called inactive in [9], in assay [12] and in assay [13]. Also, the Potency result in assay [6], in assay [8], in [10] and in [11] was “inactive” in each case.

As for `COc1ccc(C)cc1N`, the outcome in assay [1], in [2], in assay [3], in assay [4], in assay [5] and in [7] was inactive. Besides, the outcome in assay [9], in assay [12] and in assay [13] was inactive. Besides, the Potency result in assay [6], in assay [8], in [10], in assay [11] and in [14] was “inactive” in each case.

Turning to `Cc1ccc(C(C)C)c(O)c1`, the call in assay [2], in [3], in assay [4], in assay [5], in assay [7] and in assay [9] was inactive. Besides, the outcome in assay [12] and in assay [13] was inactive. Moreover, the Potency result in assay [6], in assay [8], in [10], in assay [11] and in [14] was “inactive” each time.

In the case of `CCNC(=S)NCC`, the molecule was classed as inactive in [1], in [2], in assay [3], in assay [4], in [5] and in assay [7]. Besides, the outcome in assay [9], in assay [12] and in assay [13] was inactive. Further, the Potency result in assay [6], in assay [8], in [10] and in assay [11] was “inactive” each time.

Turning to `CCO[Si](CCCN)(OCC)OCC`, the molecule was called inactive in assay [1], in [2], in assay [3], in assay [4], in assay [5] and in [7]. Further, the outcome in assay [9], in assay [12] and in [13] was inactive. The Potency result in assay [6], in [8] and in assay [10] was “inactive” each time. For the same molecule, the Potency in [11] is 19.5 µM (active) and inactive.

On to `COC(=O)CCCC(=O)OC`, for which the molecule was classed as inactive in assay [1], in [2], in assay [3], in assay [4], in assay [5] and in assay [7]. For the same molecule, the outcome in assay [9], in [12] and in assay [13] was inactive. Further, the Potency entry in [6], in assay [8], in assay [10], in [11] and in [14] was “inactive” throughout.

On to `CN(C)c1ccc(O)c2c1C[C@H]1C[C@H]3[C@H](N(C)C)C(=O)C(C(N)=O)=C(O)[C@@]3(O)C(=O)C1=C2O`, for which the molecule was classed as inactive in assay [1], in assay [2], in [3], in assay [4], in assay [5] and in assay [7]. The result in assay [9], in assay [12] and in [13] was inactive. Moreover, the Potency result in [6], in assay [10] and in assay [11] was “inactive” in each case. In assay [8], the Potency is 21.7 µM (active) and 26.6 µM (active).

For `COc1ccc(OC)cc1`, the molecule was called inactive in assay [1], in assay [2], in [3], in assay [4], in assay [5] and in assay [7]. The molecule was called inactive in assay [9], in assay [12] and in assay [13]. In addition, the Potency entry in assay [6], in assay [8], in assay [10] and in assay [11] was “inactive” each time.

For `CCOCCOCCOCCO`, the call in [1], in [2], in assay [3], in assay [4], in assay [5] and in [7] was inactive. The call in assay [9], in assay [12] and in assay [13] was inactive. Moreover, the Potency entry in assay [6], in assay [8], in assay [10], in assay [11] and in assay [14] was “inactive” throughout.
